# According to PubChem BioAssay:
# Calls of active or inactive are those of the source.
# How the values were obtained:
# [1] = binders of probe aFSTL3 on microarray, primary screen, stem cell growth factor project, biochemical, small-molecule microarray, fluorescence 635/667 (AID 1064); conditions: higher = more signal;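 also: measures binding of the biotinylated anti-FSTL3 antibody to printed compounds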
# [2] = binders from COS7 lysate, DM2A8 probe, primary screen, torsin A project, cell lysate, small-molecule microarray, fluorescence 635/667 (AID 1065); conditions: higher = more signal, COS7 lysate expressing mutant human TOR1A
# [3] = binders of probe aFGF2 on microarray, primary screen, stem cell growth factor project, biochemical, small-molecule microarray, fluorescence 635/667 (AID 1067); conditions: higher = more signal;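 also: measures binding of biotinylated aFGF2 protein to printed compounds on slides; z-score merges feature fluorescence and signal-to-noise across triplicate slides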
# [4] = binders of probe aFGF10 on microarray, primary screen, stem cell growth factor project, biochemical, small-molecule microarray, fluorescence 635/667 (AID 1071); conditions: higher = more signal;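 also: score merges 667 nm spot intensity and signal to noise from triplicate slides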
# [5] = molecular target: Neurogenic locus notch homolog protein 2 (Homo sapiens) (UniProt Q04721); assay: Notch2 binders on small-molecule microarrays, primary screen, biochemical, small-molecule microarray, 635 nm fluorescence, stem cell growth factors (AID 1073); conditions: Notch2 binding, higher = more signal
# [6] = molecular target: Pro-neuregulin-1, membrane-bound isoform (Homo sapiens) (UniProt Q02297); assay: NRG1 binders on small-molecule microarrays, primary screen, psychiatric disease protein project, biochemical, small-molecule microarray, fluorescence 635/667 (AID 1075); conditions: NRG1 binding, 635 nm fluorescence, higher = more signal;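 also: score combines 667 nm spot fluorescence with signal to noise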
# Sequence of Pro-neuregulin-1, membrane-bound isoform (Homo sapiens) (Q02297 whole entry, looked up, the tested form may be a part, canonical isoform): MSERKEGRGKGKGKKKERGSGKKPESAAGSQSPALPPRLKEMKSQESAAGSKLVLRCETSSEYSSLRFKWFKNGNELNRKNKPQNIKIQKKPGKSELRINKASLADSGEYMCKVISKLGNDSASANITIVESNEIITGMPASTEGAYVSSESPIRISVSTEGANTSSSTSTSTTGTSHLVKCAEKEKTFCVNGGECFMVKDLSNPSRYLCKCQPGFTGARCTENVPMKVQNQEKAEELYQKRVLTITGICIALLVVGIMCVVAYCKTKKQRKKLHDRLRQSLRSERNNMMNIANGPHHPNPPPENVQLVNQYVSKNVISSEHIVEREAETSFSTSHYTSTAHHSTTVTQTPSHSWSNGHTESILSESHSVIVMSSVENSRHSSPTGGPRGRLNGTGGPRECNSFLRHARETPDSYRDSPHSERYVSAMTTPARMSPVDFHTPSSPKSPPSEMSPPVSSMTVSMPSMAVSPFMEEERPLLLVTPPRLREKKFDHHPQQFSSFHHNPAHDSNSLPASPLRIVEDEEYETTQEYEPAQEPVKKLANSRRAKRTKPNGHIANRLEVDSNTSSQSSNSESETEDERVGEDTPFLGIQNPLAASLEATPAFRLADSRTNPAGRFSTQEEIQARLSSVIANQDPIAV
# [7] = tested on: Neuregulin-1 EGF-like domain; assay: binders of neuregulin-1 EGF-like domain, primary screen, biochemical, small-molecule microarray, 635 nm fluorescence (AID 1081); conditions: small-molecule microarray binding, higher = more signal;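 also: binding of the protein to compounds printed on small-molecule microarray slides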
# [8] = FRG1 promoter luciferase signal modulators, primary screen, FRG1 inhibition for FSHD, cell-based, C2C12 myotubes, firefly/Renilla luciferase, luminescence (AID 1084); conditions: higher = more signal, called active from +8 up or from −8 down
# [9] = binders of probe aFST on microarray, primary screen, stem cell growth factor project, biochemical, small-molecule microarray, fluorescence 635/667 (AID 1086); conditions: higher = more signal;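 also: score merges 667 nm fluorescence with signal-to-noise of each printed compound spot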
# [10] = binders of probe aHhip on microarray, primary screen, stem cell growth factor project, biochemical, small-molecule microarray, fluorescence 635/667 (AID 1087); conditions: higher = more signal;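 also: score merges spot fluorescence at 667nm with spot signal to noise ratio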
# [11] = tested on: PRMT1 (protein arginine N-methyltransferase 1); assay: PRMT1 binders on small-molecule microarrays, primary screen, biochemical, small-molecule microarray, 635 nm fluorescence (AID 1088); conditions: small-molecule microarray binding, higher = more signal;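 also: binding of Prmt1 protein to compounds spotted on small-molecule microarray slides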
# [12] = yeast growth modulation, basal conditions, primary screen, YJM789 clinical isolate, OD600, 24 h (AID 1089);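 also: growth of clinical yeast isolate S. cerevisiae YJM 789 seeded 1000 cells per well; test concentration not given here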; conditions: S. cerevisiae YJM789 growth, higher = more signal, called active from +8 up or from −8 down
# [13] = fission yeast growth modulation, primary screen, strain 972, OD600, 24 h, no modulator (AID 1090);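 also: basal condition with compound alone and no growth modifier present; test concentration not given here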; conditions: S. pombe 972 growth, higher = more signal, called active from +8 up or from −8 down
# [14] = S. cerevisiae growth modulation with rapamycin, primary screen, strain BY4716, OD600, 96 h (AID 1091); conditions: higher = more signal, called active from +8 up or from −8 down; also: test concentration not given here
# [15] = molecular target: Torsin-1A-interacting protein 2 (Homo sapiens) (UniProt Q8NFQ8); assay: LULL1 binders on small-molecule microarray, primary screen, cell lysate, human LULL1 lysate, 635/667 nm fluorescence (AID 1092); conditions: hLULL1 lysate binding, 635 nm fluorescence, higher = more signal;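 also: probe is lysate of COS7 cells overexpressing human LULL1; score merges per-feature 667 nm fluorescence with signal-to-noise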
# Sequence of Torsin-1A-interacting protein 2 (Homo sapiens) (Q8NFQ8 whole entry, looked up): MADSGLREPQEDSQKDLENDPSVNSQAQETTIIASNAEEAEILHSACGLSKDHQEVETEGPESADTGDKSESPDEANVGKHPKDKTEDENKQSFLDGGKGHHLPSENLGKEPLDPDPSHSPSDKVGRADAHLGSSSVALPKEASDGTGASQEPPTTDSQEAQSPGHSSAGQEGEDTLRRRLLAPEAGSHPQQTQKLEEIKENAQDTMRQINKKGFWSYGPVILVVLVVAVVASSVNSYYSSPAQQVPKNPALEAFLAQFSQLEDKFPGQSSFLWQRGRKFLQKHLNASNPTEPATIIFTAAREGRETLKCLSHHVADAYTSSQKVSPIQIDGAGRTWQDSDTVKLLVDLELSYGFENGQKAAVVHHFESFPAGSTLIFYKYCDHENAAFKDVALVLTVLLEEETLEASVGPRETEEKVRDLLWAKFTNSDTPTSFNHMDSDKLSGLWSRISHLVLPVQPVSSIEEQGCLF
# [16] = E. coli growth modulation, two-sided OD650, primary screen, E. coli filamentation project, strain DRC41, 24 h (AID 1093); conditions: OD650, 24 h, higher = more signal, called active from +8 up or from −8 down;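 also: MC1000 strain lacking acrAB efflux and sulA so SOS filamentation is blocked; test concentration not given here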
# [17] = small-molecule microarray binders of probe aLefty2, primary screen, biochemical, biotinylated probe, 635/667 nm fluorescence (AID 1094); conditions: higher = more signal;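 also: score merges spot fluorescence near 667 nm with spot signal-to-noise ratio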
# [18] = tested on: Noggin (protein binding on small-molecule microarray); assay: Noggin binders on small-molecule microarray, primary screen, biochemical, 635/667 nm fluorescence (AID 1095); conditions: 635 nm fluorescence, higher = more signal;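 also: score merges 667 nm feature fluorescence with signal to noise over triplicate slides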
# [19] = molecular target: Neurogenic locus notch homolog protein 3 (Homo sapiens) (UniProt Q9UM47); assay: NOTCH3 binders on small-molecule microarray, primary screen, biochemical, 635/667 nm fluorescence (AID 1096); conditions: NOTCH3 binding, 635 nm fluorescence, higher = more signal
# Sequence of Neurogenic locus notch homolog protein 3 (Homo sapiens) (Q9UM47 whole entry, looked up): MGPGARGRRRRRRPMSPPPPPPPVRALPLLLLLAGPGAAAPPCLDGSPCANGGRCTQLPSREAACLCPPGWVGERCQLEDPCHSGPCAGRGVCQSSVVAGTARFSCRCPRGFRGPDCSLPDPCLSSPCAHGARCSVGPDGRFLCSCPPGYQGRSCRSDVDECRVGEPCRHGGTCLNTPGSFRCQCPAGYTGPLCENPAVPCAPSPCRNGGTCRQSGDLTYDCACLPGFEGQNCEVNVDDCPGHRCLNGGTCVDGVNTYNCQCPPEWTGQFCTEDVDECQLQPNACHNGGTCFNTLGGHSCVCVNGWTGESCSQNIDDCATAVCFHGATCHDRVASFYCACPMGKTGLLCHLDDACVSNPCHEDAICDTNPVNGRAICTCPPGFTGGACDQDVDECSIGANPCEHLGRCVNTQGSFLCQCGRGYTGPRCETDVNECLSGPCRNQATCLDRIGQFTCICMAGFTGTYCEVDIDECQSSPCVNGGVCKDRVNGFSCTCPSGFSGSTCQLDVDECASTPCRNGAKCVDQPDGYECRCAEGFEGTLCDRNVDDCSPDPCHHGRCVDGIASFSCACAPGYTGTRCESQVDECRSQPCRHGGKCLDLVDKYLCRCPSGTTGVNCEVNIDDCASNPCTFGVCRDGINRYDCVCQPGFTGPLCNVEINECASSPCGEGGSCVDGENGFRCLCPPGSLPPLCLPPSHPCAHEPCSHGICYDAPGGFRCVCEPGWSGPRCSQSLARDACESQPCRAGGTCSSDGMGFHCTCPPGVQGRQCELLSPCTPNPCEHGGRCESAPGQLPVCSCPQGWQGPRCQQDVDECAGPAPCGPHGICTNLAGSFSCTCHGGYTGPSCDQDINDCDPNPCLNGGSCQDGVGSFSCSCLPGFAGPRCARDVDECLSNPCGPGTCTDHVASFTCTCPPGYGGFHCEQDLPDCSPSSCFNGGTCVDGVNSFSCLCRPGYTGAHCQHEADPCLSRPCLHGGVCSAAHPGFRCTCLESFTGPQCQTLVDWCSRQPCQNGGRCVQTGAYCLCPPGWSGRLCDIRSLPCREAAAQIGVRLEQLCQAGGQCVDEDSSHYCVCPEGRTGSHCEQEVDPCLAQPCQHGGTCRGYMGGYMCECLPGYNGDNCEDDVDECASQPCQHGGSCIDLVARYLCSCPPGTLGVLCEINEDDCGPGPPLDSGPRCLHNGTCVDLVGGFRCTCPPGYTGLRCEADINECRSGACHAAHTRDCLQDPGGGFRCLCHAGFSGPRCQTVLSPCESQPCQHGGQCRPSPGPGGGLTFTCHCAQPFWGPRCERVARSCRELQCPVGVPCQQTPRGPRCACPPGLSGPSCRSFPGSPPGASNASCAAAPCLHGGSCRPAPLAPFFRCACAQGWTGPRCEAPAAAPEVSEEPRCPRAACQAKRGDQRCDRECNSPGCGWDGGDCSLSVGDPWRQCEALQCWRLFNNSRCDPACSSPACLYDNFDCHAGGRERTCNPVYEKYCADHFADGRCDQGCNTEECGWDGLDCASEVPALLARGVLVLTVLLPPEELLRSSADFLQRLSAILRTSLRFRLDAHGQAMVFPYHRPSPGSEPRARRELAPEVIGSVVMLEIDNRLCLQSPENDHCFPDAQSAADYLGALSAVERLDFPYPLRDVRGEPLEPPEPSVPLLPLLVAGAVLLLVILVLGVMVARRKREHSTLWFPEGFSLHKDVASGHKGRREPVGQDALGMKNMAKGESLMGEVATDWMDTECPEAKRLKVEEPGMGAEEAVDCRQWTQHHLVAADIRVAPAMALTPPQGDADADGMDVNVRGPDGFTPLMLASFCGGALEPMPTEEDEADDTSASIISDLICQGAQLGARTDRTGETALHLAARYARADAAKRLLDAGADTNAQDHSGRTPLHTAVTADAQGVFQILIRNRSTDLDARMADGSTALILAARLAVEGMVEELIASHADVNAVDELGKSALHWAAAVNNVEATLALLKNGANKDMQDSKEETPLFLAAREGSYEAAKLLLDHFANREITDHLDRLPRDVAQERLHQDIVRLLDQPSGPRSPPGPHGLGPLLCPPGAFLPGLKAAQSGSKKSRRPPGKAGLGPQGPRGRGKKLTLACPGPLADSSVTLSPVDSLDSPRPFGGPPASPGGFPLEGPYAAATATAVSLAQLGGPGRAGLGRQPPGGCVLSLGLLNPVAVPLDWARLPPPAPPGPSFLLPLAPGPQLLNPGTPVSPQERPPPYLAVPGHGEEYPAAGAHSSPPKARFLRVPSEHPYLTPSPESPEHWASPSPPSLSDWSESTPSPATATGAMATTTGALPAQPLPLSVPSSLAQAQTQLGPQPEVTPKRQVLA
# [20] = small-molecule microarray binders of probe aEGFR, primary screen, biochemical, biotinylated probe, 635/667 nm fluorescence (AID 1097); conditions: higher = more signal;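 also: probe is a biotinylated anti-EGFR antibody binding compounds printed on slides; score combines fluorescence near 667 nm and signal to noise of each spot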
SMILES,composite z-score [1],composite z-score [2],composite z-score [3],composite z-score [4],composite z-score [5],composite z-score [6],composite z-score [7],z-score [8],composite z-score [9],composite z-score [10],composite z-score [11],z-score [12],z-score [13],z-score [14],composite z-score [15],z-score [16],composite z-score [17],composite z-score [18],composite z-score [19],composite z-score [20]
Cc1cccc([C@H]2C[C@H]3C(I)=C[C@@H]2C(=O)[C@]32CO2)c1,0.165,0.0974,-0.128,-0.152,-0.714,-0.507,-0.38,2.56 (inactive),-0.0256,-0.236,-0.614,-2.5 (inactive),-20.2 (active),-2.15 (inactive),-0.842,-0.2 (inactive),0.0735,0.461,-0.0085,-0.108
CCCNC(=O)[C@@]1(C)c2ccccc2C(=O)N(Cc2ccccc2)[C@H]1c1ccc(CO)cc1,1.93,-0.685,0.12,1.32,-1.28,1.97,0.974,-1.98 (inactive),0.476,0.106,1.54,-0.864 (inactive),-1.08 (inactive),-0.871 (inactive),2.76,1.32 (inactive),0.0844,-1.1,-0.127,-0.094
[N-]=[N+]=Nc1ccccc1C[C@]1(C(=O)NCc2ccccc2)COC(c2ccc(OCCCO)cc2)=N1,0.191,0.666,0.113,1.27,0.777,1.24,1.21,-1.36 (inactive),0.892,-0.207,1.32,1.04 (inactive),0.184 (inactive),32.1 (active),3.33,1.04 (inactive),0.0573,0.544,1.08,-0.0669
O=C(CS)NCCCCCNC(=O)[C@@H]1C[C@@H]2C(=O)N[C@@H](Cc3ccccc3)C(=O)N2[C@@H]1c1cccc(OCCO)c1,-0.0315,0.692,-0.01,0.325,0.0566,1.43,1.39,0.057 (inactive),0.0454,-0.277,1.56,0.368 (inactive),-0.653 (inactive),0.658 (inactive),3.04,0.142 (inactive),-0.515,0.203,0.823,-0.0271
C[C@@H]1ON(c2ccc(I)cc2)[C@H](c2ccc(OC(=O)OC(C)(C)C)cc2)[C@H]1C(=O)N1C(=O)OC[C@H]1Cc1ccccc1,-0.478,0.0988,-0.175,0.253,0.756,0.178,0.492,3.7 (inactive),0.238,-0.0672,1.35,-0.0865 (inactive),-1.73 (inactive),1.9 (inactive),2.08,1.77 (inactive),-0.0736,0.447,1.02,-0.0351
COc1cc(C(O)C2C=CC3C(=O)N(Cc4ccccc4)C(=O)C3N2n2cnnc2)cc(OC)c1OC (stereo not given),-0.246,0.606,0.133,0.537,1.49,0.332,1.14,-1.7 (inactive),0.39,-0.0867,0.932,-1.3 (inactive),-0.519 (inactive),-1.22 (inactive),1.36,0.582 (inactive),0.327,-0.127,0.626,0.298
CC1(C)C(=O)C(c2ccccc2)=C2CN3C(=O)N(CCc4ccccc4)C(=O)C3(Cc3ccc(C(F)(F)F)cc3)C=C21 (stereo not given),0.138,-0.2,0.0814,0.432,1.66,0.613,0.831,-0.495 (inactive),1.67,-0.0024,-0.362,1.32 (inactive),2.01 (inactive),3.28 (inactive),2.65,-1.21 (inactive),0.208,-0.0717,1.13,0.284
C[C@]1(C(=O)O)c2ccccc2C(=O)N(Cc2ccc(OC(F)(F)F)cc2)[C@H]1c1ccc(CO)cc1,0.592,-0.139,-0.0442,-0.106,-0.0052,0.787,0.509,-1.27 (inactive),0.302,-0.226,-0.0461,-0.691 (inactive),-0.767 (inactive),-0.686 (inactive),0.945,0.402 (inactive),0.122,-0.94,-0.505,-0.179
COC(=O)[C@@]1(Cc2ccc(F)cc2)[C@H]2c3cc(C(=O)N(C)C)n(Cc4ccc(O)c(OC)c4)c3C[C@H]2CN1C(=O)c1ccccc1,0.129,0.196,0.0398,0.531,1.35,1.26,0.786,2.98 (inactive),0.675,1.17,0.423,0.0973 (inactive),-1.2 (inactive),0.485 (inactive),2.2,1.02 (inactive),0.0043,0.718,1.13,0.0977
C=C(COC)/C(=C/C[C@H](OC(C)=O)c1cccc(OCCO)c1)c1cnc2ccccc2c1,-0.194,0.569,-0.0325,1.05,1.26,0.743,1.11,1.46 (inactive),0.654,0.107,1.53,1.25 (inactive),-0.0332 (inactive),1.03 (inactive),2.18,-0.094 (inactive),-0.0415,1.64,1.04,-0.0267
